test system: CAMK2G; settings: Compound Concentration (nM):1000
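Further: KINOMEscan scanMAX binding as percent activity remaining versus control; lower means stronger binding.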

Percent Control, inactive:
O=C(Nc1n[nH]c2nc(-c3ccc(O)cc3)c(Br)cc12)C1CC1 [SB-725317] 100%
COc1cccc(-c2c[nH]c3c(N/N=C/c4ccncc4)ncnc23)c1 [GW814408X] 100%
Cl.O=C(O[C@H]1CN[C@H](C#Cc2cc3ncnc(Nc4ccc5c(cnn5Cc5ccccc5)c4)c3s2)C1)N1CCOCC1 [GSK200398A] 96%
CCS(=O)(=O)c1ccc(OC)c(Nc2ncc(-c3cccc(OC)c3)o2)c1 [GW580509X] 93%
COc1ccc2cc(-c3c(-c4ccncc4)nc(-c4ccc(S(C)(=O)=O)cc4C)n3C)ccc2c1 [SB-633825] 76%
COc1ccc(COc2ccc(Cc3cnc(N)nc3N)cc2OC)cc1 [GW632580X] 99%
C[C@@H](Oc1cc(-n2cnc3ccc(OC4CCN(C)CC4)cc32)sc1C(N)=O)c1ccccc1Cl [GSK579289A] 69%
CCS(=O)(=O)c1ccc(OC)c(Nc2ncc(-c3cccc(F)c3)o2)c1 [GW621970X] 100%
COc1cc(N2CCN(C(C)C)CC2)ccc1Nc1nc(Nc2ccc(F)cc2C(=O)NC[C@@H](O)CO)c2cc[nH]c2n1 [GSK1392956A] 90%
COc1cc2ncn(-c3cc(O[C@H](C)c4ccccc4Cl)c(C(N)=O)s3)c2cc1OC [GSK237701A] 88%
Cl.O=C(Nc1ccc(Oc2ccc3[nH]c(NC(=O)c4ccccc4)nc3c2)cc1)Nc1cc(C(F)(F)F)ccc1F [GW709042A] 100%
COc1cc(C)c(N(C)C(=O)CN(C)C)cc1Nc1nc(Nc2cccc(F)c2C(N)=O)c2cc[nH]c2n1 [GSK2219385] 98%
CCc1ccc(Oc2nccc(-c3c(-c4ccc(F)cc4)ncn3C3CCNCC3)n2)cc1 [SB-242719] 100%
CC1=C(C(=O)Nc2ccc3[nH]ncc3c2)C(c2ccc3ccccc3c2)CC(=O)N1 (stereo not shown) [GSK270822A] 79%
Nc1ncnc2occ(-c3ccc(NC(=O)Nc4cc(C(F)(F)F)ccc4F)cc3)c12 [GW770249X] 92%
O=C1Nc2ccc(C(=O)c3ccco3)cc2C1=Cc1cc(Cl)c(O)c(Cl)c1 [GW406108X] 77%
COc1ccc2[nH]c3c4[nH]c5ccc(OC)cc5c4c4c(c3c2c1)C(=O)NC4=O [GW296115X] 80%
CN(C)CCNC(=O)Nc1ccc(N(C)c2ccnc(Nc3ccc(CS(C)(=O)=O)cc3)n2)cc1.Cl [GW830900A] 100%
Cl.c1ccc(Cc2nc3ccc(Nc4ncnc5ccccc45)cc3[nH]2)cc1 [GR269666A] 100%
COc1ccc2c(-c3ccnc(Nc4cccc(OC(F)(F)F)c4)n3)cnn2n1 [GW810372X] 100%
COc1cccc(-n2ncc3c(N/N=C/c4ccncc4)ncnc32)c1 [GW784752X] 100%
COc1cc(/C=N/Nc2ncnc3[nH]ncc23)ccc1O [GW578748X] 100%
NS(=O)(=O)c1ccc(N/N=C2\C(=O)Nc3ccc(C(=O)NCCc4c[nH]cn4)cc32)cc1 [GW300660X] 100%
NS(=O)(=O)c1ccc(N/N=C2\C(=O)Nc3ccc(-c4cnco4)cc32)cc1 [GW276655] 91%
NS(=O)(=O)c1ccc(Nc2ncc(-c3ccccc3)o2)cc1 [GW572399X] 100%
C/C(Nc1ccc(S(N)(=O)=O)cc1)=C1/C(=O)Nc2ccccc21 [GW335962X] 95%
Cl.O=S1CCN(Cc2ccc(-c3ccc4ncnc(Nc5ccc(OCc6ccccc6)c(F)c5)c4c3)o2)CC1 [GW576924A] 100%
CN(C)c1cc2c(Nc3ccc4c(cnn4Cc4ccccc4)c3)ncnc2cn1 [GW282974X] 82%
CCn1c(-c2nonc2N)nc2c(C#CC(C)(C)O)nc(OCCNC)cc21.Cl [GSK949675] 100%
CC(C)COC(=O)c1ccc2c(c1)/C(=C/Nc1ccc(S(N)(=O)=O)cc1)C(=O)N2 [GW416981X] 100%
CC1=C(C(=O)Nc2ccc3[nH]ncc3c2)C(c2ccc(Cl)c(Cl)c2)CC(=O)N1 (stereo not shown) [GSK299115A] 95%
NS(=O)(=O)c1ccc(N/N=C2\C(=O)Nc3ccc(Cl)cc32)cc1 [GW280670X] 100%
COc1cc(C=NNc2ncnc3c2cnn3-c2ccccc2)ccc1O [GW513184X] 100%
COc1cc2ncnc(Nc3ccc4c(cnn4Cc4ccccc4)c3)c2cc1OC.Cl [GW282449A] 100%
COC(=O)Nc1nc2ccc(Oc3ccc(NC(=O)Nc4cc(C(F)(F)F)ccc4F)cc3)cc2s1.Cl [GW693917A] 100%
NS(=O)(=O)c1ccc(N/N=C2\C(=O)Nc3ccc(C(=O)NCc4ccncc4)cc32)cc1 [GW300657X] 82%
Cl.O=C(Nc1ccc(Oc2ccc3[nH]c(NC(=O)c4ccco4)nc3c2)cc1)Nc1cc(C(F)(F)F)ccc1F [GW683134A] 100%
